Here are results for six compounds from the supplement of paper PMC12350171.

Molecules are shown by their SMILES. Structures can show the parent of a compound that is named as a salt. A number with no mark means an inactive call.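 The calls were made as follows: active = AUC significantly below DMSO controls by Student t-fit with adjusted P under 0.01; inactive = not significantly reduced.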

The test relates to Haemophilus parainfluenzae. Description: growth AUC normalised to DMSO control (fraction of control); higher = less growth inhibition, active = hit call of the paper. The conditions noted are these: 20 µM. Summed up:
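Three biological replicates were carried out, with OD578 read hourly for 24 h. Before inoculation at a starting OD578 of 0.01, pathogens were passaged anaerobically twice; plates were pre-reduced mGAM containing 20 μM compound and 1% DMSO, sealed with breathable membranes, and the Haemophilus parainfluenzae medium carried added hemin and NAD. Area under each growth curve was calculated by the trapezoidal rule up to the exponential-to-stationary transition and normalised to DMSO controls on the same plate.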
Turning to `Cc1cccc(C)c1NC(=O)C(C)N` (stereo unspecified) [Tocainide hydrochloride], the “growth AUC normalised to DMSO control” value is 0.99.

In the case of `NCCNCCNCCNCCN` [Tetraethylenepentamine pentahydrochloride], the “growth AUC normalised to DMSO control” value is 0.971. `CC(=O)c1ccc2c(c1)N(CCCN(C)C)c1ccccc1S2` [Acetopromazine maleate salt]: the “growth AUC normalised to DMSO control” value was 0.95. The same measure for `Nc1ccc(/N=N/c2ccccc2)c(N)n1` [Phenazopyridine hydrochloride]: 0.922. The same measure for `CCC1NC(=O)c2cc(S(N)(=O)=O)c(Cl)cc2N1` (stereo unspecified) [Quinethazone]: 1.16; for `CN(C)CCCN1c2ccccc2CCc2ccccc21` [Imipramine hydrochloride]: 0.923.
